Results from PubChem BioAssay (EPA / NIEHS).
The source made the active and inactive calls. How the source made its calls: active means hit-call score of the fitted dose curve at least 0.9, where 1 is the maximum; inactive means score below 0.9.

read-out: CYP4A11 (gene 1579); test: LTEA_HepaRG_CYP4A11: Life Technologies and Expression Analysis (LTEA) Assay for CYP4A11 using HepaRG (AID 2283486); conditions: mRNA level, 48 h; actives raise or lower the signal
In short: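 Human hepatic HepaRG cultures receive duplicate 48 h exposures across a concentration-response series topping at 100 uM. Expression changes in CYP4A11 are measured by qRT-PCR relative to DMSO controls.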

| Compound | outcome | AC50 |
| --- | --- | --- |
| O=C1c2ccccc2C(=O)N1CCc1noc(-c2ccc(CN3CCCCCC3)s2)n1 | inactive |  |
| CC(C)(C)c1cc(/C=C2\SC(N)=NC2=O)cc(C(C)(C)C)c1O |  | 29.1 µM (active) |
| CCCCOC(=O)c1ccc(O)cc1 | inactive |  |
| O=c1c(-c2ccc(O)cc2)coc2cc(O)cc(O)c12 | inactive |  |
| O=C(O)c1ccccc1C(=O)OCc1ccccc1 |  | 26.2 µM (active) |
| CCN(Cc1cccc(S(=O)(=O)O)c1)c1ccc(C(=C2C=CC(=[N+](CC)Cc3cccc(S(=O)(=O)O)c3)C=C2)c2ccccc2S(=O)(=O)[O-])cc1 | inactive |  |
| O=CCCCC=O | inactive |  |
| c1ccc2ccccc2c1 | inactive |  |
| O=C=NCCCCCCN=C=O | inactive |  |
| CO[C@H]1/C=C/O[C@@]2(C)Oc3c(C)c(O)c4c(O)c(c(/C=N/N5CCN(C)CC5)c(O)c4c3C2=O)NC(=O)/C(C)=C\C=C\[C@H](C)[C@H](O)[C@@H](C)[C@@H](O)[C@@H](C)[C@H](OC(C)=O)[C@@H]1C |  | 0.593 µM (active) |
| OC12N=C(c3ccccc3)SC1Cc1cc(Cl)ccc12 (stereo unspecified) |  | 49 µM (active) |
| Clc1ccccc1C(c1ccccc1)(c1ccccc1)n1ccnc1 |  | 15.8 µM (active) |
| CCCC(=O)OCCC(C)C | inactive |  |
| CC(=O)N1CCN(c2ccc(OC[C@H]3CO[C@](Cn4ccnc4)(c4ccc(Cl)cc4Cl)O3)cc2)CC1 |  | 12.4 µM (active) |
| Cc1cn([C@H]2C[C@H](N=[N+]=[N-])[C@@H](CO)O2)c(=O)[nH]c1=O | inactive |  |
| c1ccc(C[n+]2cccc3ccccc32)cc1 |  | 22.3 µM (active) |
